PMC12136788
Substitutions are numbered along the chain they refer to. Over roughly 5,800 sequences, “enrichment r” has its median near 0.68; the highest 2% begin near 11. Only a selection was taken, and the highest values are over-represented in it overall.

T1: UNK ZnF1-6 (called full-length) (human, UniProt Q9C0B0 30-357)
T1 sequence: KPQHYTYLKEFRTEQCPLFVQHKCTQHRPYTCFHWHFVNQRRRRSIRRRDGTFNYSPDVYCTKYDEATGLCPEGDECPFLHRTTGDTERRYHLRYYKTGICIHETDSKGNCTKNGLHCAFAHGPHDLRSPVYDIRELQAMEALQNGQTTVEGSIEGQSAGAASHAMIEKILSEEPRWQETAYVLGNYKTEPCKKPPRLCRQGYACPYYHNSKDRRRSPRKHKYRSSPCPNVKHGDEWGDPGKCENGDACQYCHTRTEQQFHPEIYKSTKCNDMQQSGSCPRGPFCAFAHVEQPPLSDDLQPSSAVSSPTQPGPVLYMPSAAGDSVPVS

B1: chr10:87814449:87814585:-|CDS|ENSG00000138138|unk|FALSE|bound_elsewhere (ssRNA)
RNA: GGGAGUUCUACAGUCCGACGAUCUUUAAUUUUCCGUUUGACAAUAUUUGGUGCAGUGACAUACUUUACUAUCAAAUGGAUGGUAGAUGCAAUUGAUCCAACCAGAAAGCAAAAAGUAGAAGCUCAGAAACAGGUAUGAUUGAACAACAGAGGAUUGAGCAUCA
B2: ENSG00000104805:stop:overlap|stop_codon|ENSG00000104805|stop_codon|NA|stop_codon (ssRNA)
RNA: GGGAGUUCUACAGUCCGACGAUCAGUUGAAGGAGGUGUGGGAGGAGCUGGAUGGACUGGACCCCAACAGCAUCCCAAAGUGCUAGGAUUACAGGCGUGAGUCACUGCGCCCGGCCUCGAAAGCCCUUUCUCUAUGGUGGAUCACAACAGAGGAUUGAGCAUCA
B3: chr2:45599705:45599806:-|CDS|ENSG00000068784|msi1|total|mutant (ssRNA)
RNA: GGGAGUUCUACAGUCCGACGAUCCUCAUAUGUUCUCUUUGUGGUUUGACCGAACCGCUCUGUGGCUAUUGCUGAUACUGCUUCCGAAGACAGAAAAAAUAAAUUGGAUACUGUACAGACUCUGAAAACAGCCAAGACAAAACACAACAGAGGAUUGAGCAUCA
B4: chr1:93365539:93365640:+|3pUTR|ENSG00000117505|unk|FALSE|unique (ssRNA)
RNA: GGGAGUUCUACAGUCCGACGAUCAGGAGGCAAAAUUGCACCCUGUUGAAAACCACCACCUUAGAUCAUCUAGGUUUUACUUUUAGGAUAAGACACUUGAGGGAAAGGCUGUGAAACUGAACCUCUGUUAGAAGCAACACACAGCAACAGAGGAUUGAGCAUCA
B5: chr2:171983412:171983537:+|3pUTR|ENSG00000128708|unk|total|mutant (ssRNA)
RNA: GGGAGUUCUACAGUCCGACGAUCUGAUGACUUUAAUUUUAAAAUCUUGUGACAUUUUGCUUAUACUAAAAGUUAUCUAUCUUCCGUUGAAUAUUUUCUUUUGGAGAGAUUGUAUAUUUUAAAAUACUGUUCCGAGUUUAUGAGCAACAGAGGAUUGAGCAUCA
B6: chr19:41330322:41331077:-|three_prime_utr|ENSG00000105329|control|control|control (ssRNA)
RNA: GGGAGUUCUACAGUCCGACGAUCGUCUGCACUAUUCCUUUGCCCGGCAUCAAGGCACAGGGGACCAGUGGGGAACACUACUGUAGUUAGAUCUAUUUAUUGAGCACCUUGGGCACUGUUGAAGUGCCUUACAUUAAUGAACUCCAACAGAGGAUUGAGCAUCA
B7: chr12:88196262:88196297:+|3pUTR|ENSG00000139324|msi1_unk|FALSE|overlapping (ssRNA)
RNA: GGGAGUUCUACAGUCCGACGAUCUGUAUACUUGUUUUUAACUUUAAAUGUAAUUUUUAAUCAGGUAAAGUUUGACACAUGUAUAGCUACAUACACACAUUUUUAAUGGUGCUCAUAUAUACUGUAUUUUUUGUUGUUUAGUUUCAACAGAGGAUUGAGCAUCA
B8: chr5:136976780:136976881:-|3pUTR|ENSG00000152377|msi1|FALSE|unique (ssRNA)
RNA: GGGAGUUCUACAGUCCGACGAUCCUUAAAUUAGCAUGUUCCAAUCCAGUCGGCAUUGCCUGAAUACAGUAGCAUCAUACCUAUAGUUGGUCUUAGAUAAGAAAUGAACUACUUGAUAUAGCAAAGUCCUUUGGCUUCGUAAAUCAACAGAGGAUUGAGCAUCA
B9: chr3:64018827:64018930:-|CDS|ENSG00000163636|unk|FALSE|unique (ssRNA)
RNA: GGGAGUUCUACAGUCCGACGAUCUGAACUCAUGGAUUAUAAAACAUUUGUGACUUAUACUGUCUAUGUCAGUAUGAUUGCCUUAGAAAGACCAGAUCUCAGGGAAAAGGUAAUGACCAAACUUUAAUACUCAAAUUUAAAGACCAACAGAGGAUUGAGCAUCA
B10: chr6:105100707:105100870:-|3pUTR|ENSG00000112276|msi1|total|mutant (ssRNA)
RNA: GGGAGUUCUACAGUCCGACGAUCUGAGAUAUAUAUUUUCACAGUCUUUUCCCGAUAUAUUAUUGUUUUAACUUAACAAAUCUCCGCAAUCUCUCAAUGCCUUUUCACUUAUUUUUUUCCAAGUUAUGAUUCUUUUUCCUCACACAACAGAGGAUUGAGCAUCA
B11: chr5:24509697:24509799:-|CDS|ENSG00000040731|unk|FALSE|unique (ssRNA)
RNA: GGGAGUUCUACAGUCCGACGAUCACUCGACUAUGAGAGCCGAAGACUUUAUACUCUGAAAGUCGAAGCAGAAAACACCCAUGUAGAUCCCCGUUUUUAUUACCUAGGACCAUUUAAAGAUACUACCAUAGUGAAAAUCUCUAUCAACAGAGGAUUGAGCAUCA
B12: chr11:118396625:118396726:+|3pUTR|ENSG00000110344|msi1|FALSE|bound_elsewhere (ssRNA)
RNA: GGGAGUUCUACAGUCCGACGAUCAACUUGACAAUGCUCCCCUGGCUUGCAGGAAAUUAUACUUAUUAUAGCAUCACCAAGUUUAGAAAUCAUCACUAAUUUUCACCCUCUGUUGUCUCUUCAUAUUCUUCUUCCUUUUCCUAACAACAGAGGAUUGAGCAUCA
B13: chr6:105100707:105100870:-|3pUTR|ENSG00000112276|msi1|FALSE|unique (ssRNA)
RNA: B10 RNA with C51U, C52A, C83U, C84A
B14: chr8:103442975:103443076:+|3pUTR|ENSG00000164934|msi1|FALSE|bound_elsewhere (ssRNA)
RNA: GGGAGUUCUACAGUCCGACGAUCGGACUAGAUUAAUUGCAAACAUUUUAGUUAUAUGUGUAGAGCUUUAUUGUUACUCCUUUUAGCUACCCUGAAAAAUGAUCCUUAAAGGUGGCCUAGUUGGUAAGACUGUUUUAUCCUUAACAACAGAGGAUUGAGCAUCA
B15: chr20:59325757:59325866:+|3pUTR|ENSG00000124205|unk|FALSE|unique (ssRNA)
RNA: GGGAGUUCUACAGUCCGACGAUCUUAUGUGGAUCUGUUCAAAGUAGUCACUGUAUAUACGUAUAGAGAGGUAGAUAGGUAGGUAGAUUUUAAAUUGCAUUCUGAAUACAAACUCAUACUCCUUAGAGCUUGAAUUACAUUUUUCAACAGAGGAUUGAGCAUCA
B16: chr3:168010103:168010202:-|3pUTR|ENSG00000173905|msi1_unk|FALSE|overlapping (ssRNA)
RNA: GGGAGUUCUACAGUCCGACGAUCGCUCAAACAUAAAUCUGCCUACUGAACUCUAGGAUAUUUAAUUACAAAAAUUAAGAACUUAGACUUUUUUAAAACUUUUGUAUUAGAAAUGCGCAUACAUUUAUAUGAAUAUAUUUUGAUCAACAGAGGAUUGAGCAUCA
B17: chr9:5123879:5124511:-|three_prime_utr|ENSG00000120210|control|control|control (ssRNA)
RNA: GGGAGUUCUACAGUCCGACGAUCCUGGUAAAUUGGAUUGCCAUAUGCAGAAGAAUGAAACUGGACCCAUAUUUAUCACCAUAUAGAAAAAUUAACUCGAUCGAUUACAGACUUAAAUGUAAGAUCUGAAACUAGAAAAAUACUCAACAGAGGAUUGAGCAUCA
B18: chr12:50748518:50748596:+|3pUTR|ENSG00000066084|msi1_unk|FALSE|overlapping (ssRNA)
RNA: GGGAGUUCUACAGUCCGACGAUCUCAAAUUCAAACUACAGUACUGUGUAAUUAUGUAUAAAGUUUUUUUAUUUAUUUGAAGUUAGACUAGAUAUACGUUUUUAAAUUUAACAUCUGGCUGGACAGUGUUCUAUUAACUCAUUGCAACAGAGGAUUGAGCAUCA
B19: chr12:48342538:48342639:-|3pUTR|ENSG00000167528|unk|FALSE|unique (ssRNA)
RNA: GGGAGUUCUACAGUCCGACGAUCUUGUUAAACAUUUUGAGUAUCACUCUUGCAUACUGUUACUAUUAUAUUUUCUCUAUAUAUAGACAGAAAGGCCAUUUUAGAAUAUUAAAGGCUCUGAAAAUUUCUGCAGUAGACCCAACUCAACAGAGGAUUGAGCAUCA
B20: chr3:168010103:168010202:-|3pUTR|ENSG00000173905|msi1_unk|total|mutant (ssRNA)
RNA: B16 RNA with U53C, A54C, U83C, A84C, U107C, A108C
B21: chr6:43570573:43570674:-|CDS|ENSG00000124571|unk|FALSE|unique (ssRNA)
RNA: GGGAGUUCUACAGUCCGACGAUCGGUGUAGGAAACACAGACAGAAUUGGUGAUGUUUAUCCUUUUGCGACUGGCAGAGGAUGUAGUGACUUUUCAGACACUUCCCCCUCAAAGAAGAAGGGACAUCCAGCAAACAUUAACCCACAACAGAGGAUUGAGCAUCA
B22: chr11:73394502:73394603:+|CDS|ENSG00000054967|msi1|total|mutant (ssRNA)
RNA: GGGAGUUCUACAGUCCGACGAUCCACCAUCUCCACACCGUGCAGGGCCUGGCCUCGCUCUCUGGCCCCUGCUGCUCCCGCUGCCGCCAGAAGAAGUGGCCCGAGGUGCUGCUGUCCCCUGAGGCUGCCGCCGCCACUACUCCUCAACAGAGGAUUGAGCAUCA

These binders were tested against T1, UNK ZnF1-6 (called full-length) (assay: nsRBNS (natural sequence RNA bind-n-seq); RBNS binding buffer (assumed for nsRBNS): 25 mM Tris pH 7.5, 150 mM KCl, 3 mM MgCl2, 0.01% Triton X-100, 500 ug/ml BSA, 20 U/ml SUPERase-In, 4 C; UNK is unkempt and MSI1 is Musashi-1; names of the RNAs are library labels; protein concentration not given here; high values mean tight binding).

Binder | binding signal
B1 | 0.395 enrichment R
B2 | 0.682 enrichment R
B3 | 0.362 enrichment R
B4 | 5.47 enrichment R
B5 | 0.599 enrichment R
B6 | 2.74 enrichment R
B7 | 3.56 enrichment R
B8 | 8.89 enrichment R
B9 | 0.48 enrichment R
B10 | 3.08 enrichment R
B11 | 1.94 enrichment R
B12 | 4.24 enrichment R
B13 | 18.7 enrichment R
B14 | 6.96 enrichment R
B15 | 20.3 enrichment R
B16 | 12.6 enrichment R
B17 | 21.7 enrichment R
B18 | 6.56 enrichment R
B19 | 3.54 enrichment R
B20 | 3.17 enrichment R
B21 | 0.529 enrichment R
B22 | 0.888 enrichment R
